Peg3 promoter: reduces Peg3 promoter-driven luciferase expression in HeLa; HeLa PEG-Prom luciferase reporter, luminescence, overnight; inhibition, % at 20 µM; hit rate 1.7% among 360,000; AID 588405;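 active = inhibition of at least 50% at 20 µM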
TWEAK Fn14 block: inhibitors of TWEAK-Fn14 interaction signaling | TWEAK-stimulated Fn14 reporter cells, luciferase luminescence, 8 h | inhibition, % at 10 µM | hit rate 2% among 360,000 | AID 1159606; in the data active = inhibition above about 50%
HIF-2a block: inhibitors of HIF-2a | AID 624352 | hit rate 0.72% among 360,000 | inhibition, % at 18.8 µM | 786-0 RCC cells HIF-2a reporter, luciferase luminescence, overnight;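 active = inhibition of the luminescence signal of 40% or more relative to plate controls, in a single-dose primary screen at 18.75 µM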
CF NFkB block: inhibitors of cystic fibrosis induced NF-kB | AID 588850 | KKLEB NF-kB-GFP reporter, PAF-induced, GFP fluorescence overnight | hit rate 0.86% among 360,000 | inhibition, % at 5 µM;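 active = at least 50% inhibition at 5 µM, scaled per plate between neutral and stimulator controls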;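 also: PAF is a Pseudomonas aeruginosa culture filtrate used as stimulus; plate controls were PAF-stimulated DMSO wells for no effect and unstimulated DMSO wells for full effect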
KKLEB tox: counter-screen for CF NF-kB inhibitors: cytotoxicity; KKLEB CF airway cells viability, ATPlite luminescence, overnight; active compounds read low; cells stimulated with P. aeruginosa culture filtrate; activity change (cytotoxicity), % at 5 µM; hit rate 0.36% among 360,000; AID 602141;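 active = corrected activity change at or below -50% at 5 µM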
TROY signal inh: inhibitors of TROY-dependent NF-kB signaling | Q293 LMP1-TROYcd NF-kB luciferase reporter, 4 h | hit rate 0.98% among 360,000 | AID 1347056 | inhibition, % at 10 µM;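 active = compounds whose plate-normalised and pattern-corrected inhibition of the luciferase reporter signal at the single screening dose is 50% or more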
Active calls of the source: *; . = no result shown. Shown are actives, neighbours in structure and some others; about 4% of the full set was active somewhere.

SMILES	Peg3 promoter	TWEAK Fn14 block	HIF-2a block	CF NFkB block	KKLEB tox	TROY signal inh
COc1ccc(C(=O)NC2CC(C)(C)NC(C)(C)C2)cc1S(=O)(=O)N1CCOCC1	12	-7	11	-18	14	-18
NC(=O)CCN1CCN(C(=O)c2ccc3nc(Cc4cccc(Cl)c4)oc3c2)CC1	23	-5	12	-6	1	-7
O=c1[nH]c(CN2CCN(S(=O)(=O)/C=C/c3ccccc3)CC2)nc2ccccc12	1	19	13	-2	-4	3
O=C(COc1ccccc1[N+](=O)[O-])Nc1ccc2oc(=O)ccc2c1	-4	-19	-5	-23	-3	-3
CCNC(=O)N(C)C[C@H]1N[C@@](Cc2ccccc2)(C(=O)OC)[C@H]2C(=O)N(C)C(=O)[C@@H]12	-1	6	-1	-18	21	-4
Nc1[nH]c(C(=O)c2ccccc2)c(-c2ccccc2C(F)(F)F)c1C(=O)NCc1cccc2ccccc12	.	-3	-37	.	.	14
Oc1ccc(/C=N/Nc2nc(-c3cccnc3)nc3ccccc23)c(O)c1	-15	-17	-99	3	4	-24
O=C(N/N=C/c1cccc([N+](=O)[O-])c1)c1cc(-c2ccc3c4c(cccc24)CC3)n[nH]1	8	-13	-4	6	-18	-14
CCOC(=O)[C@]12CCC=C1N(Cc1ccco1)C(=O)[C@H](CC(=O)NCc1ccc(OC)c(OC)c1)C2	.	-5	1	.	.	-3
Cc1[nH]c2ccccc2c1C(=O)CSc1nc2ncc(Cl)cc2[nH]1	115*	-2	21	-1	4	-20
CN=c1sc(C(=O)Nc2ccccc2)c(C)n1C	-10	-13	-7	0	13	-3
CC(C)CNC(=O)C1(C)CCCN1C(=O)C(C)(C)Oc1ccc(Cl)cc1 (configuration not stated)	4	-5	-4	-14	2	7
Oc1ccc(/C=N/Nc2ccnc3cc(Cl)ccc23)cc1O	74*	-80	-94	-38	-10	1
Cc1ccc2c(c1)sc1nc(=O)n(-c3ccc(Cl)c(Cl)c3)c(=O)n12	-34	55*	-6	-11	3	43
O=[N+]([O-])c1ccc(N/N=C/c2cccc(O)c2)cc1	-357	-69	-94	-41	2	51*
COc1ccc2[nH]c3c(N4CCN(Cc5ccc6c(c5)OCO6)CC4)ncnc3c2c1	55*	38	26	2	-14	51*
O=C(N/N=C/c1cn(-c2ccccc2)nc1-c1cccs1)c1ccc(Cl)cc1	-41	55*	-73	-6	0	-11
O=C(CCNC(=O)c1ccccc1Cl)Nc1nc(-c2ccc(F)cc2)cs1	-6	18	-6	-12	9	18
CCc1nc(Nc2ccc(OC)c(OC)c2)c2nnn(Cc3ccccc3Cl)c2n1	25	52*	13	11	2	50
N#Cc1c(N)n(C2OC(CO)C(O)C2O)c2ncnc(N)c12 (configuration not stated)	96*	101*	71*	89*	-62*	62*
CCOC(=O)c1c(NC(=O)c2ccc(S(=O)(=O)N3CCOCC3)cc2)sc2c1CCN(C)C2	31	-40	-19	12	-8	-20
COc1cccc(NC(=O)CSc2nnc(-c3cc(C)n(-c4ccccc4)c3C)o2)c1	-77	89*	42*	-6	-1	36
COc1cc2nc(Nc3ccc(F)cc3)nc(N)c2cc1OC	-24	-6	-43	-47	-13	2
O=S(=O)(c1cnc(Cl)c(Cl)c1)N1CCc2ccccc21	42	22	22	-30	3	10
Cc1ccsc1C(=O)N/N=C/c1ccc2c(c1)OCO2	-144	55*	-90	-17	8	-2
SMILES	Peg3 promoter	TWEAK Fn14 block	HIF-2a block	CF NFkB block	KKLEB tox	TROY signal inh
COc1ccc2cc3cc(C(=O)Nc4ccc5c(c4)OCCO5)oc3nc2c1	-11	-33	-22	21	-16	6
N/C(=N\OC(=O)c1cccc2ccccc12)c1ccccn1	83*	32	-208	-7	-17	0
CC(C)N=C(N)N=C(N)Nc1ccc(Cl)cc1	17	2	-2	6	-14	-1
COc1ccc(Cl)cc1NC(=O)C(C)N1CCN(c2ccccn2)CC1 (configuration not stated)	17	1	13	7	6	9
COc1ccc(C(=O)NCCCN2CCOCC2)cc1OC	6	0	3	-1	-9	-11
CCC(C)(C)C1CCc2[nH]nc(C(=O)NCC3CC3)c2C1 (configuration not stated)	-67	-16	-111	21	6	-22
Nc1nc(SCC(=O)c2c(N)n(C3CC3)c(=O)[nH]c2=O)n[nH]1	1	16	20	18	1	-33
COc1ccc(S(=O)(=O)N2CCCCC2c2cc(C(=O)Nc3ccccc3)no2)cc1 (configuration not stated)	3	-8	-35	-32	10	11
CSc1nc(N)c(C#N)c(-c2ccc(Cl)cc2)c1C#N	58*	32	38	-3	-5	-20
CCOC(=O)/C(=N/Nc1ccc(OC)cc1)Sc1nnc(CCc2ccccc2)n1-c1ccccc1	-67	51*	-39	1	-15	68*
CN(CC(=O)Nc1ccc(F)c(F)c1F)C(=O)CCN1C(=O)C2CC=CCC2C1=O (configuration not stated)	8	19	8	1	0	-3
COc1cc(NC(=S)N2CCCC(CO)C2)cc(OC)c1 (configuration not stated)	0	62*	-19	2	2	-37
Cc1cc(C)n2nc(NCc3cccc(Br)c3)nc2n1	-6	-18	-31	-6	-4	80*
Cc1ccc(C(=O)N/C(=C/c2ccc(N(C)C)cc2)C(=O)NCC2CCCO2)cc1 (configuration not stated)	2	25	9	-3	8	-4
COc1cccc(/C=N/Nc2nc(Nc3ccc([N+](=O)[O-])cc3)nc(N3CCCC3)n2)c1O	62*	45	0	97*	-43	-2
Cc1ccc(C(C)C)c(OCc2ccc(C(=O)N/N=C/c3ccc(O)cc3O)cc2)c1	32	27	71*	14	-10	-7
CCCOc1cccc(-c2cc(C(=O)N/N=C/c3ccccn3)c3ccccc3n2)c1	5	94*	-35	-6	-20	41
Cc1cccc(NC(=O)NCC2CCN(c3ccc(S(=O)(=O)N4CCOCC4)cc3)CC2)c1	7	-6	1	-2	-1	54*
O=C(/C=C/c1ccco1)NCC1(c2ccccc2)CCCC1	6	89*	20	-4	1	87*
COc1cc(C(=O)c2nccc3cc(OC)c(OC)cc23)c([N+](=O)[O-])cc1OC	-6	-28	19	86*	-34	19
